Consider nine compounds from PubChem BioAssay (NCI).

This is part of a sample that, as a whole, favours compounds with a hit. Of some 83,000 tested, about 20% had one in any assay.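 Step 1: grow cells in 96-well plates. Step 2: add test compound at a single concentration. Step 3: incubate 48 h. Step 4: record percent growth.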 Values without a mark were called inactive. The source made the active and inactive calls. Rule for the calls: active = growth percent below 10; inactive = the rest.

Some test systems named below: SK-MEL-2 melanoma; EKVX NSCLC; TK-10 renal; A498 renal; CCRF-CEM leukemia; MOLT-4 leukemia; SR leukemia; RPMI-8226 leukemia; OVCAR-8 ovarian; OVCAR-5 ovarian; OVCAR-4 ovarian; SK-OV-3 ovarian; IGROV1 ovarian; OVCAR-3 ovarian; HS 578T breast; NCI/ADR-RES ovarian; SN12C renal; UO-31 renal; ACHN renal; CAKI-1 renal.
Common to all, as to experiment: NCI-60 one-dose screen, 48 h (100 = growth as untreated, 0 = no growth, -100 = all killed)
Settings in all cases: 10 µM unless noted

Consider `CCCCNCC(=O)Nc1ccc(C(=O)OCC)cc1`, for which the growth in the assay on SK-MEL-2 melanoma was 93%; with EKVX NSCLC, 98.3%; in the assay with TK-10 renal, 96.1%; in the assay with A498 renal, 101%; in the assay on CCRF-CEM leukemia, 79.4%; in the assay with MOLT-4 leukemia it was 80.7%. The growth with SR leukemia is 87%; in the assay on RPMI-8226 leukemia it was 94%; in the assay with OVCAR-8 ovarian it was 104%; with OVCAR-5 ovarian, 109%; in the assay with OVCAR-4 ovarian, 114%; with SK-OV-3 ovarian, 105%. Besides, the growth is 105% in the assay on IGROV1 ovarian, 113% with OVCAR-3 ovarian, 108% with HS 578T breast and 107% in the assay on NCI/ADR-RES ovarian.

Turning to `COc1cc2oc(-c3cccc(C(=O)Nc4ccc(C#N)cc4)c3)cc(=O)c2c(O)c1OC`, the growth with SK-MEL-2 melanoma was 74.4%; with SN12C renal it was 64.9%; in the assay on UO-31 renal it was 55.3%; in the assay on TK-10 renal, 50.5%; in the assay with ACHN renal, 38.7%; with CAKI-1 renal, 85.2%. Moreover, the growth in the assay on A498 renal was 86.7%; in the assay on CCRF-CEM leukemia, 88.5%; in the assay on MOLT-4 leukemia, 88.3%; with SR leukemia, 62.2%; with RPMI-8226 leukemia it was 51.3%; with OVCAR-8 ovarian it was 29.1%. For the same compound, the growth in the assay with OVCAR-5 ovarian was 66.5%; in the assay with OVCAR-4 ovarian, 11.7%; in the assay on IGROV1 ovarian it was 84.6%; in the assay on OVCAR-3 ovarian, 51.3%; in the assay on HS 578T breast, 83.4%; with NCI/ADR-RES ovarian it was 51.2%.

For the compound `C/C(Cc1ccc(Cl)cc1)=C(/c1ccc(Cl)cc1)c1ccc(OCCN(C)C)cc1`, the growth is 109% with SK-MEL-2 melanoma; 81.8% with EKVX NSCLC; 65% in the assay on UO-31 renal; 82.9% in the assay on TK-10 renal; 82.8% with ACHN renal; 80.8% in the assay with A498 renal. The growth in the assay with CCRF-CEM leukemia was 39.5%; with MOLT-4 leukemia it was 31.7%; in the assay on SR leukemia it was -41.1% (active); with RPMI-8226 leukemia, -41.4% (active); with OVCAR-5 ovarian, 81.2%; in the assay with OVCAR-4 ovarian it was 40.3%. Further, the growth in the assay with SK-OV-3 ovarian was 110%; in the assay with IGROV1 ovarian, 56.4%; with OVCAR-3 ovarian it was 57.2%; in the assay on HS 578T breast, 61%; in the assay with NCI/ADR-RES ovarian, 77.5%.

With `CN1C[C@@H](c2ccc(Cl)cc2)[C@]2(NC(=S)N(c3ccccc3)C2=O)[C@@]12C(=O)NC1C=CC(Br)=C[C@H]12` (stereo not given in full), the growth in the assay on SK-MEL-2 melanoma was 61.2%; with EKVX NSCLC, 71.1%; with UO-31 renal, 40.4%; in the assay on TK-10 renal, 87.2%; in the assay with A498 renal it was 80.2%; with CCRF-CEM leukemia it was 30.5%. Moreover, the growth in the assay on MOLT-4 leukemia was 21.4%; with SR leukemia, 48.2%; in the assay with RPMI-8226 leukemia, 29.3%; in the assay with OVCAR-8 ovarian it was 70.1%; in the assay on OVCAR-5 ovarian, 101%; with OVCAR-4 ovarian, 71.6%. Besides, the growth is 77.2% with SK-OV-3 ovarian; 56% in the assay on IGROV1 ovarian; 77.2% in the assay with OVCAR-3 ovarian; 68.4% with HS 578T breast; 64.3% in the assay on NCI/ADR-RES ovarian.

In the case of `Nc1nc(N)c(-c2ccc(Cl)cc2)c(/C=C/c2ccc([N+](=O)[O-])cc2)n1`, the growth in the assay with SK-MEL-2 melanoma was 88.7%; in the assay with SN12C renal it was 93.6%; in the assay on UO-31 renal it was 41.7%; in the assay with TK-10 renal, 109%; with ACHN renal, 90.8%; with CAKI-1 renal it was 86.3%. Also, the growth was -3.32% (active) in the assay with A498 renal; 34.8% in the assay with CCRF-CEM leukemia; 27.6% in the assay on MOLT-4 leukemia; 44% in the assay on SR leukemia; 67% with RPMI-8226 leukemia; 89.2% in the assay with OVCAR-8 ovarian. For the same compound, the growth in the assay with OVCAR-5 ovarian was 108%; in the assay with OVCAR-4 ovarian, 77.3%; with SK-OV-3 ovarian, 114%; with IGROV1 ovarian, 22.4%; with OVCAR-3 ovarian, 75.9%; in the assay with HS 578T breast, 60.5%. For the same compound, in the assay with NCI/ADR-RES ovarian, the growth is 68.3%.

Take `Cn1nnnc1-c1ccc(N)cc1`: the growth in the assay with SK-MEL-2 melanoma is 89%; with EKVX NSCLC, 93.8%; with TK-10 renal it was 97.3%; in the assay on ACHN renal it was 98.7%; with A498 renal, 108%; in the assay on CCRF-CEM leukemia, 100%. Besides, the growth in the assay on MOLT-4 leukemia is 92.5%; with SR leukemia, 87.6%; in the assay on RPMI-8226 leukemia, 103%; in the assay on OVCAR-8 ovarian, 107%; in the assay on OVCAR-5 ovarian it was 94.1%; in the assay with OVCAR-4 ovarian, 100%. For the same compound, the growth in the assay on SK-OV-3 ovarian was 95.8%; in the assay on IGROV1 ovarian it was 99.2%; in the assay with OVCAR-3 ovarian it was 101%; in the assay on NCI/ADR-RES ovarian, 98.1%.

With `Cc1nc(-c2ccccc2)cc2c(O)c(C(=O)N/N=C/c3ccc(N(C)C)cc3)[nH]c(=O)c12`, the growth is 99.7% with SK-MEL-2 melanoma; 82.5% in the assay with EKVX NSCLC; 84.2% in the assay on UO-31 renal; 88.8% in the assay with TK-10 renal; 67.5% in the assay on ACHN renal; 99.4% with CAKI-1 renal. For the same compound, the growth was 93.9% in the assay with A498 renal; 96.7% in the assay on CCRF-CEM leukemia; -11.6% (active) in the assay with RPMI-8226 leukemia; 67.3% in the assay on OVCAR-8 ovarian; 85.4% in the assay on OVCAR-5 ovarian; 26.6% in the assay with OVCAR-4 ovarian. The growth with SK-OV-3 ovarian is 105%; in the assay with IGROV1 ovarian it was 49.8%; in the assay with OVCAR-3 ovarian it was 71%; in the assay with HS 578T breast, 73.2%; with NCI/ADR-RES ovarian it was 66.9%.

With `O=C1N(c2ccccc2)C(=S)N[C@]12[C@H](c1ccccc1)C1CCCN1[C@]21C(=O)NC2C=CC(Cl)=C[C@H]21` (stereo not given in full), the growth is 91% in the assay on SK-MEL-2 melanoma; 100% in the assay with EKVX NSCLC; 71.3% with UO-31 renal; 113% in the assay with TK-10 renal; 77.6% in the assay on CCRF-CEM leukemia; 79% with MOLT-4 leukemia. Also, the growth in the assay on SR leukemia was 96%; with RPMI-8226 leukemia, 73.7%; in the assay on OVCAR-8 ovarian it was 78.3%; with OVCAR-5 ovarian, 117%; in the assay with OVCAR-4 ovarian, 102%; with SK-OV-3 ovarian, 88%. The growth in the assay on IGROV1 ovarian was 95.1%; with OVCAR-3 ovarian it was 106%; in the assay with HS 578T breast, 83.6%; in the assay with NCI/ADR-RES ovarian, 102%.

With `O=C1CSC(c2ccccc2)N1c1ccccc1` (stereo not given), the growth was 74.4% in the assay with SK-MEL-2 melanoma; 101% in the assay with SN12C renal; 85.7% in the assay on UO-31 renal; 110% in the assay on TK-10 renal; 101% with ACHN renal; 102% with CAKI-1 renal. Also, the growth in the assay with A498 renal was 61.7%; in the assay on CCRF-CEM leukemia, 97.1%; in the assay with MOLT-4 leukemia it was 107%; with SR leukemia, 88%; with RPMI-8226 leukemia it was 100%; in the assay with OVCAR-8 ovarian, 102%. The growth was 103% in the assay with OVCAR-5 ovarian; 104% in the assay with OVCAR-4 ovarian; 100% in the assay on SK-OV-3 ovarian; 112% in the assay on IGROV1 ovarian; 112% in the assay with OVCAR-3 ovarian; 86.8% in the assay with HS 578T breast. The growth in the assay with NCI/ADR-RES ovarian is 100%.
